Measured values taken from PubChem BioAssay (NCATS).
Values joined by “and” are separate entries in the source; they are usually repeats but may differ in a detail not shown here. Equal values may be shown once. Results filed as inconclusive are left out. Active and inactive are the calls of the source. Unless noted, the call rests on the fitted dose curve; in most records, active means well fitted curve in the direction sought with a large enough effect; inconclusive means small, poorly fitted or top-dose-only effect, or another doubt; inactive means no such curve, though single readings can be large; an effect the other way counts as inactive or inconclusive.

Assays:
[1] = qHTS assay for small molecule disruptors of the mitochondrial membrane potential - 5 hr assay (AID 651755; calls by dose curve; further: on the % scale 0 is the no-effect control and ±100 the full control effect; nearly all actives have a fitted effect of over 40% in size)
Summary of the method: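 HepG2 cells, attached overnight at 37C, were exposed to compound or DMSO for 5 hr at 37C, 5% CO2. Mito-MPS dye was then added for 30 min, and fluorescence read at 490/535 nm (monomers) and 540/590 nm (aggregates).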

[2] = molecular target: Tumor necrosis factor (Homo sapiens) (UniProt P01375); assay: qHTS assay to identify small molecules that stimulate Tumor Necrosis Factor-alpha (TNF-alpha) secretion (AID 651757; active means well fitted curve in the direction sought with a large enough effect in the signal ratio; the % refers to the signal ratio; further: 0% is about no effect)
Chain of Tumor necrosis factor (Homo sapiens) (P01375 whole entry, looked up): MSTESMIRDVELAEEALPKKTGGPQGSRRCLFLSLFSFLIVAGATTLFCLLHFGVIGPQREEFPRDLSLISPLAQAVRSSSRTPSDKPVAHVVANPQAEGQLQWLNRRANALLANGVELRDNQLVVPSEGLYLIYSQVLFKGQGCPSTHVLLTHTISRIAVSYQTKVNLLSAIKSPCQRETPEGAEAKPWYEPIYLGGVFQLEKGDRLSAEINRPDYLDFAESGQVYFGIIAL
Summary of the method: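 THP-1 cells were exposed to compounds for 17 hrs at 37 C, after which secreted TNF-alpha was measured by homogeneous HTRF (TR-FRET) using cryptate- and XL665-labeled anti-TNF-alpha antibodies, read after 3 hr at room temperature.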

[3] = qHTS assay for environmental chemicals that activate the Aryl hydrocarbon Receptor (AhR) signaling pathway (AID 651777); conditions: 1A2-DRE human hepatoma cells, luciferase, 24 h; activation: stronger effect = higher value; further: % of control where 0% means no effect; nearly all actives have a fitted effect of over 15% in size
Summary of the method: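 Luminescence (One-Glo, 30 min, room temperature) reports AhR-driven luciferase in stably transfected human hepatoma cells bearing DRE and CYP1A2 promoter. Cells (1,200/well) were treated with compound for 24 hr at 37 C in qHTS format.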

[4] = molecular target: Peroxisome proliferator-activated receptor alpha (Homo sapiens) (UniProt Q07869); assay: qHTS assay for small molecule agonists of the peroxisome proliferator-activated receptor alpha (PPARalpha) signaling pathway (AID 651778); conditions: PathHunter PPARalpha complementation, chemiluminescence, 6 h; stronger effect = higher value; further: % of control where 0% means no effect
Chain of Peroxisome proliferator-activated receptor alpha (Homo sapiens) (Q07869 whole entry, looked up): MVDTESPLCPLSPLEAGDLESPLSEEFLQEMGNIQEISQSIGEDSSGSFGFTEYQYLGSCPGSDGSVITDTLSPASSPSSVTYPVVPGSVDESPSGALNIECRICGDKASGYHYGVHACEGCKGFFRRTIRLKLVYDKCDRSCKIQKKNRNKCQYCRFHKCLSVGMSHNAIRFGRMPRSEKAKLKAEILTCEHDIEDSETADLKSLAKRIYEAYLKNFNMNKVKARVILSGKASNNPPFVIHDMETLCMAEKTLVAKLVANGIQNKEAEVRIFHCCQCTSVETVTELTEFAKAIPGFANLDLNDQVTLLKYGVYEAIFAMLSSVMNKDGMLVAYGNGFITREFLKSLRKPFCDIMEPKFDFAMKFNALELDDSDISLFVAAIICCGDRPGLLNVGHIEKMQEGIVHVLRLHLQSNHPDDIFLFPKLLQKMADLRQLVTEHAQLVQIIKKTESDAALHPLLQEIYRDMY
Summary of the method: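 Cells plated at 2,000/well and held overnight at 37 C, 5% CO2, then compound added by pin tool for 6 hr; after PathHunter detection reagent and 60 min at room temperature, chemiluminescence from enzyme complementation was read.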

[5] = molecular target: Nuclear receptor ROR-gamma (Homo sapiens) (UniProt P51449); assay: qHTS assay for small molecule antagonists of the retinoid-related orphan receptor gamma (ROR-gamma) signaling pathway (AID 651802); further: series mostly up to about 92 µM; on the % scale 0 is the no-effect control and ±100 the full control effect; nearly all actives have a fitted effect of over 60% in size
Chain of Nuclear receptor ROR-gamma (Homo sapiens) (P51449 whole entry, looked up): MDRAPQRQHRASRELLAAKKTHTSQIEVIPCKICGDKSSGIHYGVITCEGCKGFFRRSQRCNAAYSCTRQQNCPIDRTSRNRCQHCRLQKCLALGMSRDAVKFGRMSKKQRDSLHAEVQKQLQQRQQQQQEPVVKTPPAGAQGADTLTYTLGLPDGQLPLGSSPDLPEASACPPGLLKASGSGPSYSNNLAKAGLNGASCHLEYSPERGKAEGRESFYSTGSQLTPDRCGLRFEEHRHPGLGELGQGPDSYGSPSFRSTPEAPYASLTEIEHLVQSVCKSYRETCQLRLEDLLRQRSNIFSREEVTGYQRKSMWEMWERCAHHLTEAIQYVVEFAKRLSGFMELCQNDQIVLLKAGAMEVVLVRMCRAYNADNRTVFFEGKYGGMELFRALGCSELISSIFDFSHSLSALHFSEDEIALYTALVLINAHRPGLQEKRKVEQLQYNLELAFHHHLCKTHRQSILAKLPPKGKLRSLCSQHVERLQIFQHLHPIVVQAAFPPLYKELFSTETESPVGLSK
Summary of the method: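 CHO cells carrying TET-inducible ROR-gamma and an ROR response element–luciferase reporter were exposed to compound, then induced with doxycycline. After 16hr at 37C, luminescence was read; lower signal indicates antagonism.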

[6] = qHTS assay for small molecule agonists of the antioxidant response element (ARE) signaling pathway measured by Nrf2-dependant transcriptional activity (AID 720636; active means well fitted curve in the direction sought with a large enough effect in the repeat runs; an effect the other way counts as inactive or inconclusive; further: % of control where 0% means no effect)
Summary of the method: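 Nrf2-dependent transcription read as ONE-Glo luciferase signal from ARE-luc HepG2 reporter cells after 16 hr compound treatment at 37 C, 5% CO2, in assay medium with 1% dialyzed FBS.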

[7] = qHTS assay for small molecule antagonists of the retinoid-related orphan receptor gamma (ROR-gamma) signaling pathway - cell viability counter screen (AID 720652; active means well fitted curve in the direction sought with a large enough effect in the repeat runs; an effect the other way counts as inactive or inconclusive;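 further: series mostly up to about 92 µM; compound exposure lasted 16 hr before ATP read; on the % scale 0 is the no-effect control and ±100 the full control effect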)
Summary of the method: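 Counter screen in CHO cells carrying TET-inducible ROR-gamma and an ROR response element-luciferase reporter; cells plated 5 hr, compound pinned, doxycycline added, then 16 hr at 37 C. Viability read as intracellular ATP by CellTiter-Glo luminescence.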

[8] = qHTS assay for small molecule agonists of the antioxidant response element (ARE) signaling pathway measured by Nrf2-dependant transcriptional activity - cell viability counter screen (AID 720653; active means well fitted curve in the direction sought with a large enough effect in the repeat runs; an effect the other way counts as inactive or inconclusive; further: on the % scale 0 is the no-effect control and ±100 the full control effect); conditions: ARE-bla HepG2 viability, CellTiter-Glo ATP luminescence, 16 h; stronger effect = lower value
Summary of the method: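 ARE-bla HepG2 cells (2,000/well) rested 5 hrs at 37C/5% CO2, then exposed to compounds in DMSO for 16 hrs. Viability was read in the same wells as intracellular ATP by luminescence, 30 min at room temperature after reagent addition.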

[9] = qHTS assay for cell viability of HEK293 cells (AID 743288); conditions: ATP luminescence (CellTiter-Glo), 18 h, stronger effect = lower value; further: on the % scale 0 is the no-effect control and ±100 the full control effect; nearly all actives have a fitted effect of over 50% in size
Summary of the method: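 Parental HEK293 cells, 2,000 per well, preincubated at least 5 h at 37 C, then exposed to compounds in DMSO for 18 h at 37 C. Viability by CellTiter-Glo ATP luminescence after 30 min at room temperature.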

CCCCCCC=O
inactive: Potency [1] | Potency [2] | activation [3] -0.184% | max response [4] -2.2% | Potency [5] | outcome [6] | Potency [7] | max response [8] 14.6% | max response [9] 5.62%

C=CC(=O)OCCCC
inactive: Potency [1] | Potency [2] | activation [3] 0.108% | max response [4] 0.0985% | Potency [5] | outcome [6] | Potency [7] | max response [9] -0.0822%

Cc1ccc(Cl)cc1
inactive: Potency [1] | Potency [2] | activation [3] -0.186% | max response [4] -0.102% | Potency [5] | outcome [6] | Potency [7] | max response [8] 4.9% | max response [9] -4.66%

CC(C)CCOC(=O)/C=C/c1ccccc1
inactive: Potency [1] | Potency [2] | activation [3] 0.411% | max response [4] 0.372% | Potency [5] | outcome [6] | Potency [7] | max response [8] 5.13% | max response [9] -10.1%

O=[N+]([O-])c1ccc(CCO)cc1
inactive: Potency [1] | Potency [2] | activation [3] 0.416% | max response [4] -1.57% | Potency [5] | outcome [6] | Potency [7] | max response [8] -24.2% | max response [9] -6.69%

CC1CCCO1 (stereo not drawn)
inactive: Potency [1] | Potency [2] | activation [3] 2.22% | max response [4] 0.088% | Potency [5] | outcome [6] | Potency [7] | max response [8] -3.62% | max response [9] -15.7%

CC(C)(C)c1ccc(OCC2CO2)cc1 (stereo not drawn)
inactive: Potency [1] | Potency [2] | activation [3] 8.83% | max response [4] -5.01% | Potency [5] | outcome [6] | Potency [7] | max response [8] 4.81% | max response [9] 3.48%

O=C(O)c1cccc([N+](=O)[O-])c1
inactive: Potency [1] | Potency [2] | activation [3] 0.347% and -2.14% | max response [4] -2.18% and -2.21% | Potency [5] | outcome [6] | Potency [7] | max response [8] 20.3% and -7.83% | max response [9] 4.89% and -8.68%

CCCCOCCOCCOCCCC
inactive: Potency [1] | Potency [2] | activation [3] -0.359% | max response [4] -5.07% | Potency [5] | outcome [6] | Potency [7] | max response [9] 3.02%

COC(=O)CS
inactive: Potency [1] | Potency [2] | activation [3] -0.254% | max response [4] -1.38% | Potency [5] | outcome [6] | Potency [7] | max response [8] -0.555% | max response [9] 3.47%

Cc1cccc(Br)c1
inactive: Potency [1] | Potency [2] | activation [3] 0.194% | max response [4] -5.52% | Potency [5] | outcome [6] | Potency [7] | max response [8] 6.53% | max response [9] 1.57%

CCOCCOCC
inactive: Potency [1] | Potency [2] | activation [3] 1.1% | max response [4] -2.27% | Potency [5] | outcome [6] | Potency [7] | max response [8] 5.13% | max response [9] 0.474%

CC(O)CC(C)O (stereo not drawn)
inactive: Potency [1] | Potency [2] | activation [3] -0.953% | max response [4] -0.949% | Potency [5] | outcome [6] | Potency [7] | max response [8] -7.28% | max response [9] 7.82%

OC(CCl)CCl
inactive: Potency [1] | Potency [2] | activation [3] 0.26% | max response [4] -0.528% | Potency [5] | outcome [6] | Potency [7] | max response [8] 16.1% | max response [9] 5.53%

BrC(Br)C(Br)Br
inactive: Potency [1] | Potency [2] | activation [3] -0.0804% | max response [4] 6.41% | Potency [5] | outcome [6] | Potency [7] | max response [8] 0.416% | max response [9] 6.64%

O=C(O)c1ccccc1[N+](=O)[O-]
inactive: Potency [1] | Potency [2] | activation [3] -1.41% | max response [4] -2.24% | Potency [5] | outcome [6] | Potency [7] | max response [9] 3.94%

CC(=O)OC(C)C
inactive: Potency [1] | Potency [2] | activation [3] -2.35% | max response [4] -3.3% | Potency [5] | outcome [6] | Potency [7] | max response [9] 1.6%

O=C(Cl)c1ccccc1[N+](=O)[O-]
inactive: Potency [1] | Potency [2] | activation [3] 0.05% | max response [4] 3.57% | Potency [5] | outcome [6] | Potency [7] | max response [8] 18.8% | max response [9] -5.53%

COC(=O)c1ccccc1
inactive: Potency [1] | Potency [2] | activation [3] -0.388% | max response [4] -4.31% | Potency [5] | outcome [6] | Potency [7] | max response [9] 2.22%

Cc1ccc(Br)cc1
inactive: Potency [1] | Potency [2] | activation [3] 0.745% | max response [4] -0.752% | Potency [5] | outcome [6] | Potency [7] | max response [8] -9.09% | max response [9] -7.93%

O=C1OC(=O)c2c(Cl)c(Cl)c(Cl)c(Cl)c21
inactive: Potency [1] | Potency [2] | activation [3] 0.646% and 1.03% | max response [4] 0.893% and -0.287% | Potency [5] | outcome [6] | Potency [7] | max response [9] 5.35% and -3.52%
